Hits are enriched below; roughly 14% of the tested compounds scored in any of these assays.
Sm TGR block – S. mansoni TGR enzyme inhibition | actives 3% (n = 360,000) | Potency, µM (doses to about 114 µM), for inactives: at the highest dose activity change, negative = inhibition, usual class: inhibitors | purified TGR, DTNB reduction, TNB absorbance 405 nm; further: potency means the concentration at half of the fitted maximal effect; nearly all actives have a fitted effect of over 60% in size
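TGR 20 nM + NADPH 100 uM (dispensed conc.), cpd preinc 15 min RT; start with NADPH (500 uM addition) then DTNB (15 mM addition). Kinetic TNB absorbance, 405 nm filter. Four-parameter Hill fit across titration.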
Giardia FBPA inh – inhibitors of Giardia lamblia fructose-1,6-bisphosphate aldolase | A8B2U2 | purified Giardia FBPA | Potency, µM (top dose mostly 59.6 µM), inactives show at the highest dose activity, negative = inhibition, usual class: inhibitors | actives 0.71% (n = 290,000) | AID 2451; further: potency means the concentration at half of the fitted maximal effect; nearly all actives have a fitted effect of over 55% in size
Target sequence (A8B2U2 whole entry, looked up): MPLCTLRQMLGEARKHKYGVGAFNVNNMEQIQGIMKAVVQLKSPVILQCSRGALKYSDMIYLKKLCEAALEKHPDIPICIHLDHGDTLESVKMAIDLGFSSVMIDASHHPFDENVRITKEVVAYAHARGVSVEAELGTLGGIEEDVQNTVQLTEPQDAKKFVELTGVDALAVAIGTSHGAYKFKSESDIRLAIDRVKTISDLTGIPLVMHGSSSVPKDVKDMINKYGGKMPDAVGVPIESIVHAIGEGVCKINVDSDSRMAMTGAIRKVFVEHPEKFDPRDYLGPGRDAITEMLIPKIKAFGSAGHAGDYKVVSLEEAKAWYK
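40 nM FBPA preincubated 10 min at RT with compound (up to 57.5 uM final), then substrate plus GAPDH/TPI/NAD/arsenate coupling and diaphorase/resazurin added. Fluorescence read after 20 min at RT, 525/598 nm.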
Pf growth 96h – P. falciparum growth inhibition at 96 hours | P. falciparum luciferase reporter growth, 96 h | Potency, µM (highest dose often 28.7 µM), without a hit: at the top dose activity change, negative = inhibition, usual class: inhibitors | actives 6.9% (n = 320,000) | AID 504834; further: potency means the concentration at half of the fitted maximal effect
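Infected RBCs, 2% Hct / 0.05% parasitemia final; luciferase-reporter P. falciparum; cpd 96 h, 37 C, 5% CO2; luciferase detection reagent; luminescence.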
Pf growth 48h – inhibits P. falciparum growth in the first generation, 48 h; P. falciparum luciferase growth in erythrocytes, 48 h; Potency, µM (titrated, usually from 28.7 µM), without a hit: at the highest dose activity change, negative = inhibition, actives largely listed as inhibitors; actives 5.9% (n = 310,000); AID 504832; further: potency means the concentration at half of the fitted maximal effect
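First compound was added to culture medium, then infected red cells at 0.1% parasitemia and 2% hematocrit (final). After incubation at 37 C under 5% CO2, luciferase detection reagent was dispensed and light output recorded.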
HCMV inh – blocks human cytomegalovirus replication | HFF cells, HCMV-luciferase reporter, 72 h; hits give low values | activity change, negative = inhibition, % at 57.5 µM | actives 4.5% (n = 410,000) | AID 1259415; in the data active means activity change below about -60%; inconclusive means no clear call, values can overlap the other calls; inactive means above about -39%
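Inhibition of viral replication was scored as loss of reporter luminescence in HFFs infected with HCMV-luciferase (MOI 1 PFU/cell) for 72 h; compounds tested at 2 doses, normalized to buffer and Salinomycin controls.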
* = called active by the depositor; u = inconclusive; x = not tested or not shown; [ ] = remark or other dose. Unless noted, the call rests on the fitted dose curve; in most records, active means well fitted curve in the direction sought with a large enough effect; inconclusive means small, poorly fitted or top-dose-only effect, or another doubt; inactive means no such curve, though single readings can be large; an effect the other way counts as inactive or inconclusive. On the % scale 0 is the no-effect control and ±100 the full control effect.

SMILES	Sm TGR block	Giardia FBPA inh	Pf growth 96h	Pf growth 48h	HCMV inh
O=C(COC(=O)c1cccnc1)Nc1ccc2c(c1)OCO2	x	-6%	0%	-24%	-84*
Nc1nc(Sc2ccc(C(F)(F)F)cc2[N+](=O)[O-])n[nH]1	1%	4%	u	x	-2
CCOc1ccc(C2C3=C(CCCC3=O)Nc3ccc4ncccc4c32)cc1 (stereo not given)	18µM*	3%	u	134%	56
O=C(COc1ccc(F)cc1)c1ccc2c(c1)CCCC2	x	x	x	x	-31
Cc1ccc(N2CC(C(=O)NCCC(C)C)CC2=O)cc1 (stereo not given)	-5%	2%	x	14%	-5
Cn1c(-c2ccc(Br)o2)nc2cc(Br)ccc21	13µM*	0%	298%	322%	-8
O=C(/C=C/c1ccccc1[N+](=O)[O-])N1CCCCC1	-7%	-11%	12%[5.75 µM]	36%	31
CC(=O)N1CCc2cc(C(=O)CN3CCN(c4cccc(Cl)c4)CC3)ccc21	25µM*	-12%	-1%	x	-17
Cn1cccc1C(=O)OCc1ccc(C(C)(C)C)cc1	-8%	-11%	83%	128%	12
C=C(C(=O)c1ccccc1)C(CC(=O)c1ccccc1)c1ccccc1 (stereo not given)	-8%	6%	0%	u	-101*
O=C(NCc1ccccc1Cl)C1CCN(C(=O)c2ccco2)CC1	18%	-6%	u	6%	x
CC(C)OC(=O)CSc1nc(N)c(C#N)cc1C#N	6%	-2%	-15%	-24%	u
CCOC(=O)/C(C#N)=C/Nc1ccccc1NS(=O)(=O)c1ccc(C)c(C)c1	-1%	0%	2.9µM*	u	0
COc1cccc(NC(=S)Nc2ccc(Br)cc2Cl)c1	22µM*	-9%	14%	19%	32
Cc1ccc2nc(-c3ccc(Br)o3)oc(=O)c2c1	0%	-1%	x	15%	11
COc1ccc(-c2nc(SCC(=O)NCCc3ccc(OC)c(OC)c3)n[nH]2)cc1	9%	x	x	x	62
Cc1ccc(S(=O)(=O)Nc2ccc(O)c(S(=O)(=O)c3ccc(C)cc3)c2)cc1	-17%	6%	27%	2%	-3
CCOc1ccc(CCNC(=O)C2=C(C)C(=O)OC23CCC(C)CC3)cc1 (stereo not given)	-5%	3%	10µM*	-4%	-15
c1ccc(-c2csc3ncnc(N4CCc5ccccc5C4)c23)cc1	3%	-4%	12µM*	12µM*	-29
COc1cc(C)c(Cl)cc1S(=O)(=O)N1CCCC1	x	-3%	u	-3%	-7
Cc1ccc(CSc2nnc([C@@H]3CCCN3C(=O)OC(C)(C)C)o2)cc1	7%	-3%	u	u	-16
COc1cc(C(=O)Oc2cc(N)n(S(=O)(=O)c3ccc(F)cc3)n2)cc(OC)c1OC	-32%	8%	4.7µM*	2%	28
Cc1cc(N2CCC(C(=O)N3CCN(c4cccc(C)c4C)CC3)CC2)n2ncnc2n1	2%	u	x	2.3µM*	-89*
CCN(CC)CCN(Cc1cc2ccc(C)cc2[nH]c1=O)C(=S)Nc1ccccc1C(=O)OC	0%	-3%	47%	13µM*	-21
O=C(CSc1nc(-c2ccco2)cc(C(F)(F)F)n1)Nc1ccccc1C(F)(F)F	-4%	-2%	7.4µM*	18%	5
SMILES	Sm TGR block	Giardia FBPA inh	Pf growth 96h	Pf growth 48h	HCMV inh
c1ccc(CN2CCCC3(CCCN(Cc4nc(CC5CC5)no4)C3)C2)cc1 (stereo not given)	2%	-1%	283%	-11%	1
COC(=O)c1ccc(NC(=O)CC2Nc3cc(C)c(C)cc3NC2=O)cc1 (stereo not given)	1%	x	x	x	-99*
CCOC(=O)C1C2C=CC3(CN(Cc4ccccc4)C(=O)C13)O2 (stereo not given)	-15%	2%	u	24%	8
O=C1C=C(NNC(=O)c2ccccc2Br)CCC1	-2%	-3%	-8%	14%	-62*
CCOc1ccc(-c2nnc(-c3ccncc3)o2)cc1	2%	-4%	2.9µM*	291%	73
O=C(c1ccc(-c2nc3ccccc3s2)o1)N1CCN(c2ccccc2O)CC1	-1%	x	5.2µM*	u	-26
COC(=O)[C@@]12CCCCN1[C@H](c1ccc(-c3ccc(OC)cc3)c(OC)c1)[C@@H]1C(=O)N(C)C(=O)[C@@H]12	u	x	7.4µM*	9.3µM*	36
CS(=O)CCC(NS(=O)(=O)c1ccccc1)C(=O)O (stereo not given)	4%	5%	9.3µM*	u	26
O=C(Nc1ccccc1F)Nc1cc(S(=O)(=O)N2CCOCC2)ccc1N1CCCC1	-2%	4%	0%	-2%	-3
O=S(=O)(NCCCCCCc1ccccc1)c1cccc2c(Cl)cccc12	x	-5%	x	x	x
COc1ccc(S(=O)(=O)N2CCN(C(=O)Nc3ccccc3OC)CC2)cc1	0%	x	15%	u	-2
O=C(CCC(F)(F)F)N1CCC(CO)(CCc2ccccc2)CC1	2%	13%	-17%	1%	13
COc1ccccc1-n1cnnc1SCC(=O)Nc1cccc(S(=O)(=O)N2CCCCC2)c1	0%	4%	21%	-21%	-68*
COC(=O)c1ccccc1NC(=O)C1CCCN(c2ncnc3onc(C)c23)C1 (stereo not given)	0%	x	x	x	-5
COc1ccc(CNC(=O)C2CCCN(C(=O)Nc3ccc(OC)cc3)C2)cc1 (stereo not given)	5%	7%	-3%	10%	6
C=CCSSSCC=C	x	0%	-29%	1%	x
CN(C)C(CNC(=O)CNC(=O)c1ccc2ccccc2c1)c1ccccc1 (stereo not given)	11%	3%	-25%	4%	-16
Cc1nc(C)n(C(C)CNS(=O)(=O)c2ccc(Cl)cc2)n1 (stereo not given)	-1%	2%	-14%	-2%	23
Cc1cc(C)cc(NC(=S)N2CC(C)OC(C)C2)c1 (stereo not given)	2%	x	2.1µM*	-7%	-13

Screens deposited in PubChem BioAssay by National Center for Advancing Translational Sciences (NCATS).
